Test [1] is described as follows: E. coli DRC41 culture turbidity changes, primary screen, E. coli filamentation inducer project, strain DRC41, OD650, 48 h (AID 1152).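 Note: E. coli MC1000 strain DRC41 lacking acrAB efflux pump and sulA.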 The following applies: E. coli DRC41 (acrAB sulA), higher = more signal, called active from +8 up or from −8 down.
Test [2] in a line: small-molecule binders of probe aLefty1, primary screen, biochemical, small-molecule microarray, 635/667 nm fluorescence (AID 1153).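 Note: score merges spot fluorescence with signal-to-noise ratio from the scanned slide images.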 As to conditions: higher = more signal.
Test [3] can be described thus: PSAC antagonists in infected red cells, primary screen, cell-based, P. falciparum Indochina, OD700, 1 h (AID 1154). The following applies: P. falciparum Indochina infected RBC osmotic lysis, higher = more signal, called active from +8 up or from −8 down.
A short description of test [4]: PSAC antagonists in infected red cells, primary screen, cell-based, P. falciparum Indochina, OD700, 2 h (AID 1155).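 Note: lysis reports solute entry through the parasite surface anion channel PSAC; channel blockers reduce lysis of infected cells.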 The following applies: P. falciparum Indochina infected erythrocytes, osmotic lysis OD700; higher = more signal, called active from +8 up or from −8 down.
Test [5] can be described thus: osmotic lysis modulators in infected erythrocytes, primary screen, PSAC antagonist project, cell-based, P. falciparum Indochina, OD700, 3 h (AID 1156). As to conditions: higher = more signal, called active from +8 up or from −8 down.
Test [6] is described as follows: PSAC antagonists in infected red cells, primary screen, cell-based, P. falciparum Indochina, OD700, 18 h (AID 1157). As to conditions: P. falciparum Indochina infected erythrocytes, osmotic lysis OD700, 18 h; higher = more signal, called active from +8 up or from −8 down.
Test [7] is described as follows: modulators of S6 phosphorylation in cells, primary screen, cell-based, A549, cytoblot, luminescence, serum-stimulated (AID 1158).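 Note: serum-stimulated A549 lung adenocarcinoma cells; signal is phosphorylated S6 detected by cytoblot immunostaining with HRP secondary.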 The following applies: A549 phospho-S6 cytoblot, 5 h, higher = more signal.
For test [8], the target named is NADPH oxidase 2 (Homo sapiens) (UniProt P04839). The test can be described thus: NOX2-dependent H2O2 signal modulators, primary screen, NOX inhibitor project, cell-based, HEK293-NOX2, PMA-stimulated, Amplex Red fluorescence (AID 1159). Note: test concentration not given here. As to conditions: 45 min, higher = more signal, called active from +8 up or from −8 down.
The target in test [9] is NADPH oxidase 4 (Homo sapiens) (UniProt Q9NPH5). The test can be described thus: NOX4-dependent H2O2 signal modulators, primary screen, NOX inhibitor project, cell-based, HEK293-NOX4, tetracycline-induced, Amplex Red fluorescence (AID 1160). The following applies: 45 min, higher = more signal, called active from +8 up or from −8 down.
In test [10] the target is NADPH oxidase 5 (Homo sapiens) (UniProt Q96PH1). The test can be described thus: NOX5-dependent H2O2 signal modulators, primary screen, NOX inhibitor project, cell-based, HEK293-NOX5, Amplex Red fluorescence (AID 1161). As to conditions: HEK293-NOX5, ionomycin, 45 min, higher = more signal.

Calls of active or inactive are those of the source.

Experimental findings from PubChem BioAssay are described below.

NADPH oxidase 5 (Homo sapiens), sequence (Q96PH1 whole entry, looked up): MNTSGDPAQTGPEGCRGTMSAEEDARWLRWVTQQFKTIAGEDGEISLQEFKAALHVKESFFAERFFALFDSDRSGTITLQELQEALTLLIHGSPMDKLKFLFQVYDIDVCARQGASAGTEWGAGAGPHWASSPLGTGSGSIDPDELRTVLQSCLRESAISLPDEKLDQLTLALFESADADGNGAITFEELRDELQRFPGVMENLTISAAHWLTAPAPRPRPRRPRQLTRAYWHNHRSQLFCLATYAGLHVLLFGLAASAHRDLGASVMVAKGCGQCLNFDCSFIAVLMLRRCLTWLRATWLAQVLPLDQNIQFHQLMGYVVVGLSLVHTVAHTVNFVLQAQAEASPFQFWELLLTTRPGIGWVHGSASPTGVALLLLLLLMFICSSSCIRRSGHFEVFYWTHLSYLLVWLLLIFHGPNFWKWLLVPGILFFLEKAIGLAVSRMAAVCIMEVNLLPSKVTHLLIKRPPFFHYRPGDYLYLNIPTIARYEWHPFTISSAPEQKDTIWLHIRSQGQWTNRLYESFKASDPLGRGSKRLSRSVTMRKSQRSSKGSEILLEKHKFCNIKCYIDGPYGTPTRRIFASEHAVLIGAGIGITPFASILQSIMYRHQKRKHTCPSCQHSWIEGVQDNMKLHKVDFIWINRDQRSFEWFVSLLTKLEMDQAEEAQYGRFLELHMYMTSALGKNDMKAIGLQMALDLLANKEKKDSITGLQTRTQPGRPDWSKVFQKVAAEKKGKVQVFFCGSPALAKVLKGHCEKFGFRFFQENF
NADPH oxidase 2 (Homo sapiens), sequence (P04839 whole entry, looked up): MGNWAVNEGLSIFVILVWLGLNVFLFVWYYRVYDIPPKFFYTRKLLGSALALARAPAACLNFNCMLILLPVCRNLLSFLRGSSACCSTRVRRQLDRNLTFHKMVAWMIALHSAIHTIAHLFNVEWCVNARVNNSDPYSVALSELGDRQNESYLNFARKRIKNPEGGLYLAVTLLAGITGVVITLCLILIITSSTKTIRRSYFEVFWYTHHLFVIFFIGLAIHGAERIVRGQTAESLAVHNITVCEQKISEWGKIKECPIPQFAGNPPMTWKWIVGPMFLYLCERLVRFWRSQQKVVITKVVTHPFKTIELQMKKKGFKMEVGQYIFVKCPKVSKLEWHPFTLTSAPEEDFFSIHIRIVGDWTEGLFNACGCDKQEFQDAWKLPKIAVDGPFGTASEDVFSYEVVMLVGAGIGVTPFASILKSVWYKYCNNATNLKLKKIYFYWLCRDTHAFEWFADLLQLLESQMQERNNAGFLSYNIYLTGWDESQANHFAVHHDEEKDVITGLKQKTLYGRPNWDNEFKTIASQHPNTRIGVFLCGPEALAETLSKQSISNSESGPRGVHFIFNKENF
NADPH oxidase 4 (Homo sapiens), sequence (Q9NPH5 whole entry, looked up): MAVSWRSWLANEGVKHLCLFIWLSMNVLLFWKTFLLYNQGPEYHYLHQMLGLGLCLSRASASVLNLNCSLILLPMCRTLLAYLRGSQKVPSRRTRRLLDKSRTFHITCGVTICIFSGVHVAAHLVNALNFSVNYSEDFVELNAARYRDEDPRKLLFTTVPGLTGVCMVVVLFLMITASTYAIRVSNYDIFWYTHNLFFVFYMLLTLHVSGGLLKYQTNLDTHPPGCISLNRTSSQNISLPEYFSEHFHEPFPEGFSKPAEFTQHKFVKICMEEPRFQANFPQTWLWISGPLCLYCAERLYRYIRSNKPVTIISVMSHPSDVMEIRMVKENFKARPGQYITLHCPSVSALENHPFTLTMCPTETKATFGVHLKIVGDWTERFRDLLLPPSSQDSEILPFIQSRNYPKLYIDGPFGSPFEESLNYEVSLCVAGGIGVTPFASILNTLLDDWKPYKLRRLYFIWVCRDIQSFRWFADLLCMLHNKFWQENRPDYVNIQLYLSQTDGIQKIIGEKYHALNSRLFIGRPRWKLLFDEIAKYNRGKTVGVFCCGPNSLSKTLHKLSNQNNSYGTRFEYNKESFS

For `O=C1O[C@H](c2ccccc2)[C@H](c2ccccc2)N2[C@H]1[C@@H](C(=O)N1CCCCCCC1)[C@]1(C(=O)Nc3ccc(C#CCCO)cc31)[C@H]2c1ccc(OCCO)cc1`, the z-score was 0.543 (inactive) in test [1]; 10.3 (active) in [3]; 2.04 (inactive) in [4]; 1.21 (inactive) in test [5]; 1.02 (inactive) in test [6]; 0.456 in test [7]. Further, the z-score in test [8] is 1.11 (inactive); in test [9], 0.597 (inactive); in [10] it was 1.25. The composite z-score in [2] worked out at 3.09.
Regarding `COCCCNC(=O)[C@@]1(C)c2ccccc2C(=O)N(c2ccc(C)cn2)[C@H]1c1ccc(CO)cc1`, the z-score in [1] is -0.0018 (inactive); in test [3], 0.833 (inactive); in test [4], -0.186 (inactive); in test [5], 0.0037 (inactive); in test [6], -0.211 (inactive); in [7] it was -0.161. Moreover, the z-score in [8] was -1.02 (inactive); in [9], -0.261 (inactive); in test [10], -1.7. In test [2], this molecule came in with a composite z-score of -0.341.
Regarding `COCC1=C([C@H](O)CCc2ccccc2)[C@H](CO)[C@@H]2C(=O)N(C)C(=O)[C@@H]2C1`, the z-score in [1] is 1.87 (inactive); in test [3], 9.45 (active); in [4], 1.29 (inactive); in test [5], -0.64 (inactive); in [6] it was 0.254 (inactive); in [7], 0.155. Moreover, the z-score is -0.58 (inactive) in test [8], 0.371 (inactive) in [9] and 0.4 in test [10]. In [2], the composite z-score was -0.0691.
For the molecule `CC(C)C[C@@H]1NC(=O)[C@@H]2C[C@H](C(=O)NCCCC[N+](C)(C)C)[C@H](c3cccc(OCCO)c3)N2C1=O`, the z-score in test [1] is -0.44 (inactive); in test [3], 3.73 (inactive); in test [4] it was 1.16 (inactive); in [5] it was -0.369 (inactive); in [6] it was 0.645 (inactive); in test [7] it was -0.102. Moreover, the z-score in test [8] is -1.2 (inactive); in test [9], -0.152 (inactive); in test [10] it was -0.372. In test [2], this molecule registered a composite z-score of 0.115.
Turning to `COCCOC(=O)N1C(=O)[C@@]2(c3cc(C#CCNC(N)=O)ccc31)[C@H](C(N)=O)[C@H]1C(=O)O[C@H](c3ccccc3)[C@H](c3ccccc3)N1[C@@H]2c1ccc(OCCO)cc1`, the z-score in test [1] was -0.618 (inactive); in [3], 6.81 (inactive); in test [4] it was 1.02 (inactive); in test [5] it was -0.0934 (inactive); in test [6] it was 0.237 (inactive); in test [7] it was -0.575. In addition, the z-score in test [8] is 1.8 (inactive); in test [9], 1.04 (inactive); in [10], 0.0625. The molecule further came in with a composite z-score in test [2] of -0.41.
Turning to `C=C(CCCC)/C(=C/C[C@@H](OC(=O)c1ccncc1)c1ccccc1OCCO)c1cc(C(=O)OC)ccc1OC`, the z-score in test [1] was 0.504 (inactive); in [3], 28 (active); in [4] it was 17.5 (active); in [5], 3.94 (inactive); in [6] it was 2.07 (inactive); in [7], 0.761. For the same molecule, the z-score was 1.08 (inactive) in test [8], -0.25 (inactive) in test [9] and -1.62 in test [10]. In test [2], this molecule returned a composite z-score of 0.282.
On to `Cc1ccc(S[C@]2(C(=O)NCc3ccccc3)CC(=O)N(C3Cc4ccccc4C3)[C@@H]2c2ccc(CO)cc2I)cc1`, for which the z-score was 3.36 (inactive) in test [1]; 3.94 (inactive) in [3]; -0.533 (inactive) in test [4]; -0.406 (inactive) in [5]; -0.63 (inactive) in test [6]; 1.58 in test [7]. Besides, the figures for the z-score in test [8], in test [9] and in test [10] were 0.542 (inactive), -0.966 (inactive) and 1.42, respectively. Further, the composite z-score in [2] stood at 0.0049.
For the molecule `COc1ccc([Si](C)(C)[C@@H]2[C@@H](CCO)O[C@]3(C(=O)N(Cc4cccc(N5C(=O)COc6ccccc65)c4)c4ccccc43)[C@H]2C)cc1`, the z-score is 0.111 (inactive) in test [1]; 3.9 (inactive) in test [3]; 3.53 (inactive) in test [4]; 0.797 (inactive) in test [5]; 2.26 (inactive) in test [6]; 0.373 in test [7]. Moreover, the z-score was 0.416 (inactive) in test [8], 1.36 (inactive) in test [9] and 1.49 in test [10]. The molecule also registered a composite z-score in [2] of 0.139.
As for `CCOC(=O)C[C@H]1[C@H](OC(=O)c2ccccc2-c2ccccc2)[C@@H](NC(=O)c2ccccc2)c2cc(OCCCO)ccc2N1C(=O)Cc1ccc(OC)cc1`, the z-score is -0.81 (inactive) in [1]; 2.01 (inactive) in [3]; 0.318 (inactive) in [4]; -0.338 (inactive) in [5]; 0.109 (inactive) in [6]; 0.0269 in test [7]. For the same molecule, the z-score in test [8] is 0.639 (inactive); in test [9], 1.22 (inactive); in [10] it was 0.327. Further, the composite z-score in test [2] is -0.193.
`COCCOC(=O)N1C(=O)[C@@]2(c3ccccc31)[C@H](c1ccc(OCCO)cc1)N1[C@H](c3ccccc3)[C@H](c3ccccc3)OC(=O)[C@H]1[C@@H]2C(=O)NC[C@H](O)c1ccccc1`: the z-score in test [1] was -0.769 (inactive); in test [3], 7.9 (inactive); in test [4], 1.94 (inactive); in test [5] it was 0.0925 (inactive); in test [6], 0.728 (inactive); in test [7], -0.575. In addition, the values for the z-score in test [8], in test [9] and in test [10] were 1.28 (inactive), 0.989 (inactive) and 0.894, respectively. Moreover, in test [2], the composite z-score was 0.643.
Consider `Cc1ccc(S[C@]2(C(=O)NCC(C)C)CC(=O)N(C3CCCCC3)[C@@H]2c2ccc(CO)cc2I)cc1`, for which the z-score in [1] is 0.256 (inactive); in [3], 4.6 (inactive); in test [4], 0.61 (inactive); in [5], 0.796 (inactive); in test [6], 0.597 (inactive); in [7], 0.212. Moreover, the z-score in test [8] is 1.54 (inactive); in test [9], -1.02 (inactive); in [10] it was -2.07. The composite z-score in test [2] was determined as 0.568.
Consider `C[C@]12C(=O)N(CCCO)[C@@H]3C(=O)N(c4ccc(Cl)cc4)CC=CC31O[C@@H]1/C=C\CCCOC(=O)C12` (stereo not given in full), for which the z-score was -0.511 (inactive) in test [1]; 1.29 (inactive) in test [3]; 0.396 (inactive) in [4]; -0.423 (inactive) in test [5]; 0.211 (inactive) in test [6]; -0.332 in [7]. The values for the z-score in [8], in [9] and in test [10] were 1.53 (inactive), 0.84 (inactive) and 2.71, respectively. The molecule further yielded a composite z-score in [2] of -0.0203.
